Assay results as given in PubChem BioAssay.
The source made the active and inactive calls.

Experiments:
[1] = tested on: Plasmodium falciparum Sir2 (PF13_0152, Sir2A); assay: pfSir2 binders on small-molecule microarrays, primary screen, biochemical, small-molecule microarray, 635 nm fluorescence (AID 1098); settings: small-molecule microarray binding, fluorescence 635 nm; higher = more signal;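 note: score merges spot fluorescence intensity with its signal-to-noise ratio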
[2] = small-molecule microarray binders of probe aDKK1, primary screen, biochemical, biotinylated probe, 635/667 nm fluorescence (AID 1099); settings: higher = more signal;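 note: score merges 667nm spot fluorescence with signal to noise across triplicate slides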
[3] = small-molecule microarray binders of probe aCHRDL2, primary screen, biochemical, biotinylated probe, 635/667 nm fluorescence (AID 1100); settings: higher = more signal
[4] = splicing luciferase reporter signal modulators, primary screen, spliceosome inhibition project, cell-based, HEK293, splice +/- reporter (AID 1101); settings: luminescence, 24 h, higher = more signal, called active from +8 up or from −8 down;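 note: HEK293 cells carrying a splicing-competent luciferase reporter gene; test concentration not given here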
[5] = target: Fibroblast growth factor 10 (Homo sapiens) (UniProt O15520); assay: FGF10 binders on small-molecule microarrays, primary screen, biochemical, small-molecule microarray, 635 nm fluorescence (AID 1102); settings: FGF10 binding, fluorescence 635 nm, higher = more signal
[6] = tested on: glycogen synthase kinase-3 (GSK3A per assay name; protocol says GSK3B); assay: GSK3 binders on small-molecule microarrays, primary screen, biochemical, small-molecule microarray, 635 nm fluorescence, GSK3A (AID 1103); settings: small-molecule microarray binding, fluorescence 635 nm; higher = more signal; note: the record names both GSK3A and GSK3B
[7] = target: Epidermal growth factor receptor (Homo sapiens) (UniProt P00533); assay: EGFR binders on small-molecule microarrays, primary screen, biochemical, small-molecule microarray, 635 nm fluorescence (AID 1104); settings: EGFR binding, higher = more signal;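 note: score merges 667 nm emission intensity with spot signal to noise over triplicate slides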
[8] = target: Follistatin-related protein 3 (Homo sapiens) (UniProt O95633); assay: FSTL3 binders on small-molecule microarrays, primary screen, biochemical, small-molecule microarray, 635 nm fluorescence (AID 1105); settings: FSTL3 binding, higher = more signal;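 note: score merges emission near 667 nm and signal to noise per printed spot across three slides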
[9] = target: Dickkopf-related protein 1 (Homo sapiens) (UniProt O94907); assay: DKK1 binders on small-molecule microarrays, primary screen, biochemical, small-molecule microarray, 635 nm fluorescence scan (AID 1106); settings: DKK1 binding, higher = more signal;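 note: score merges emission near 667 nm with signal to noise over three replicate slides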
[10] = tested on: Inhibin beta A chain (activin A); assay: INHBA (activin A) binders on microarrays, primary screen, biochemical, small-molecule microarray, 635 nm fluorescence scan (AID 1107); settings: small-molecule microarray binding, higher = more signal;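 note: mouse activin A protein probed at 4.33 µg/mL on printed slides; score merges bound-protein fluorescence near 667 nm with spot signal-to-noise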
[11] = tested on: Human papillomavirus type 1a protein E7 (residues 44-93); assay: HPV1a E7 fragment binders on microarrays, primary screen, biochemical, small-molecule microarray, residues 44-93, 635 nm fluorescence (AID 1108); settings: small-molecule microarray binding, fluorescence 635 nm; higher = more signal;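 note: E7 fragment applied at 1 µg/mL in TBST for 1 h at 4 C; score combines spot fluorescence with its signal to noise ratio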
[12] = modulators of HCV replicon luciferase signal, primary screen, HCV replication inhibitor project, Huh7 cells, luciferase reporter (AID 1109); settings: 48 h, higher = more signal;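 note: huh7 hepatoma cells harbouring a luciferase neomycin HCV replicon reporter; luciferase luminescence as measure of HCV replicon replication; test concentration not given here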
[13] = target: Left-right determination factor 2 (Homo sapiens) (UniProt O00292); assay: LEFTY2 binders on small-molecule microarrays, primary screen, biochemical, small-molecule microarray, 635 nm fluorescence scan (AID 1110); settings: LEFTY2 binding, higher = more signal
[14] = target: Calmodulin-1 (Homo sapiens) (UniProt P0DP23); assay: CALM1 binders on microarrays, EGTA buffer, profiling panel, biochemical, small-molecule microarray, Cy5-labelled CALM1 (AID 1111); settings: Cy5-CALM1 binding fluorescence, higher = more signal;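 note: labelled calmodulin applied in Tris saline Tween buffer holding calcium plus EGTA and DTT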
[15] = target: Calmodulin-1 (Homo sapiens) (UniProt P0DP23); assay: calcium-bound CALM1 binders on microarrays, profiling panel, artefact control for SMM control-protein annotation, biochemical, small-molecule microarray, Cy5-labelled CALM1, plus calcium (AID 1112); settings: Cy5-CALM1 binding fluorescence, higher = more signal;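 note: score merges spot fluorescence with signal to noise from triplicate slides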
[16] = small-molecule microarray binders of probe aWnt5a, primary screen, biochemical, biotinylated probe, 635/667 nm fluorescence (AID 1113); settings: higher = more signal;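 note: score merges 667 nm fluorescence intensity with signal-to-noise per printed feature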
[17] = small-molecule microarray binders of probe aShh, primary screen, biochemical, biotinylated probe, 635/667 nm fluorescence (AID 1114); settings: higher = more signal;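 note: probe is biotin-labelled aShh protein from a stem cell growth factor screen; measures binding of labelled protein to compounds printed on the slide; score merges feature fluorescence at 667 nm with signal-to-noise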
[18] = small-molecule microarray binders of probe aNog, primary screen, biochemical, biotinylated probe, 635/667 nm fluorescence (AID 1115); settings: higher = more signal;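 note: probe is biotinylated aNog protein used at 0.15 µg/mL for 1 h at 4 C; z-score combines 667 nm fluorescence of each spot with its signal to noise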
[19] = target: Torsin-1A-interacting protein 1 (Homo sapiens) (UniProt Q5JTV8); assay: LAP1 binders from COS7 cell lysate, primary screen, small-molecule microarray, 635/667 nm fluorescence (AID 1116); settings: COS7-hLAP1 lysate binding, 635 nm fluorescence, higher = more signal
[20] = target: Alpha-bungarotoxin (Bungarus multicinctus) (UniProt P60615); assay: alpha-bungarotoxin binders on microarray, profiling panel, artefact control for SMM control protein annotation, biochemical, small-molecule microarray, Alexa647 label, 635/667 nm fluorescence (AID 1117); settings: alpha-BTX-A647 binding fluorescence, higher = more signal
Sequence of Alpha-bungarotoxin (Bungarus multicinctus) (P60615 whole entry, looked up): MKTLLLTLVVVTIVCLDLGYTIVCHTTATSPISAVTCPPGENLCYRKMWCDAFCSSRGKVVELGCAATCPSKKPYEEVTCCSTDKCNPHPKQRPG

Sequence of Follistatin-related protein 3 (Homo sapiens) (O95633 whole entry, looked up): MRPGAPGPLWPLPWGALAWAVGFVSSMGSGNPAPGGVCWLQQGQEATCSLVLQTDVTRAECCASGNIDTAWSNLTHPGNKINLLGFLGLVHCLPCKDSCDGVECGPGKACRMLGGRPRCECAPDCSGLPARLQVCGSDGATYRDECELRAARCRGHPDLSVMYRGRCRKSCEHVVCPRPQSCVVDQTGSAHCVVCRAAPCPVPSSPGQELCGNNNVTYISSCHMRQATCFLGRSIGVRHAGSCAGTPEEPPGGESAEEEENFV
Sequence of Torsin-1A-interacting protein 1 (Homo sapiens) (Q5JTV8 whole entry, looked up): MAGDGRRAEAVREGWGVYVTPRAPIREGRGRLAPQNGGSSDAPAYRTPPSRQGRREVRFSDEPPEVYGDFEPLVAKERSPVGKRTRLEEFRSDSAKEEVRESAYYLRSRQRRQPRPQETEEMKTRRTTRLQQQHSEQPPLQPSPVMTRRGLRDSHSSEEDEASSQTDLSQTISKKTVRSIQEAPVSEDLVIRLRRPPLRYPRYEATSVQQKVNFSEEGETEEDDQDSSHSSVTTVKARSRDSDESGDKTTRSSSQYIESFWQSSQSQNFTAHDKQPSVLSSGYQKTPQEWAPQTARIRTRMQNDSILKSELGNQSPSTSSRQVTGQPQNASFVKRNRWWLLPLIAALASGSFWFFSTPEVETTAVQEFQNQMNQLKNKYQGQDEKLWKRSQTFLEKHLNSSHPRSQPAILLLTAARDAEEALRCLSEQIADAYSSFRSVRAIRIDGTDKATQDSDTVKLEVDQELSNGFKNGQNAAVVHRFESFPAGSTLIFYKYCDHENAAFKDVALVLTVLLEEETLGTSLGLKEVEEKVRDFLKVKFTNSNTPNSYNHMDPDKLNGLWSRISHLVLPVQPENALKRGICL
Sequence of Dickkopf-related protein 1 (Homo sapiens) (O94907 whole entry, looked up): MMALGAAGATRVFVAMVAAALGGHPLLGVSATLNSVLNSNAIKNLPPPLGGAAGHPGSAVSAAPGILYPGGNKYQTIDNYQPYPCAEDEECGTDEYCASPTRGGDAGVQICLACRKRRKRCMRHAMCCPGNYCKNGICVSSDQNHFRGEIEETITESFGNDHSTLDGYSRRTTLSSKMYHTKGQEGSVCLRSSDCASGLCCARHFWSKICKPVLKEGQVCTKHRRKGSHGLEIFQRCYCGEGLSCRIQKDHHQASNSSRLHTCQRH
Sequence of Left-right determination factor 2 (Homo sapiens) (O00292 whole entry, looked up): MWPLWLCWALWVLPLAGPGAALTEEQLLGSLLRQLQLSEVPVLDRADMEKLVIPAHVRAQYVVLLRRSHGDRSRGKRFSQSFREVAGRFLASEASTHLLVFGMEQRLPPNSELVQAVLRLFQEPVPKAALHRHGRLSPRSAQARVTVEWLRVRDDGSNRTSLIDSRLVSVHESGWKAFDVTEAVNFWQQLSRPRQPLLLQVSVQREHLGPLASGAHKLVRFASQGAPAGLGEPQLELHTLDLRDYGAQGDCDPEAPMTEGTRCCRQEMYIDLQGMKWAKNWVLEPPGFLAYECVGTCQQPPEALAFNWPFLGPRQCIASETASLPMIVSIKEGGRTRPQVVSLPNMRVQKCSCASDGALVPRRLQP
Sequence of Epidermal growth factor receptor (Homo sapiens) (P00533 whole entry, looked up): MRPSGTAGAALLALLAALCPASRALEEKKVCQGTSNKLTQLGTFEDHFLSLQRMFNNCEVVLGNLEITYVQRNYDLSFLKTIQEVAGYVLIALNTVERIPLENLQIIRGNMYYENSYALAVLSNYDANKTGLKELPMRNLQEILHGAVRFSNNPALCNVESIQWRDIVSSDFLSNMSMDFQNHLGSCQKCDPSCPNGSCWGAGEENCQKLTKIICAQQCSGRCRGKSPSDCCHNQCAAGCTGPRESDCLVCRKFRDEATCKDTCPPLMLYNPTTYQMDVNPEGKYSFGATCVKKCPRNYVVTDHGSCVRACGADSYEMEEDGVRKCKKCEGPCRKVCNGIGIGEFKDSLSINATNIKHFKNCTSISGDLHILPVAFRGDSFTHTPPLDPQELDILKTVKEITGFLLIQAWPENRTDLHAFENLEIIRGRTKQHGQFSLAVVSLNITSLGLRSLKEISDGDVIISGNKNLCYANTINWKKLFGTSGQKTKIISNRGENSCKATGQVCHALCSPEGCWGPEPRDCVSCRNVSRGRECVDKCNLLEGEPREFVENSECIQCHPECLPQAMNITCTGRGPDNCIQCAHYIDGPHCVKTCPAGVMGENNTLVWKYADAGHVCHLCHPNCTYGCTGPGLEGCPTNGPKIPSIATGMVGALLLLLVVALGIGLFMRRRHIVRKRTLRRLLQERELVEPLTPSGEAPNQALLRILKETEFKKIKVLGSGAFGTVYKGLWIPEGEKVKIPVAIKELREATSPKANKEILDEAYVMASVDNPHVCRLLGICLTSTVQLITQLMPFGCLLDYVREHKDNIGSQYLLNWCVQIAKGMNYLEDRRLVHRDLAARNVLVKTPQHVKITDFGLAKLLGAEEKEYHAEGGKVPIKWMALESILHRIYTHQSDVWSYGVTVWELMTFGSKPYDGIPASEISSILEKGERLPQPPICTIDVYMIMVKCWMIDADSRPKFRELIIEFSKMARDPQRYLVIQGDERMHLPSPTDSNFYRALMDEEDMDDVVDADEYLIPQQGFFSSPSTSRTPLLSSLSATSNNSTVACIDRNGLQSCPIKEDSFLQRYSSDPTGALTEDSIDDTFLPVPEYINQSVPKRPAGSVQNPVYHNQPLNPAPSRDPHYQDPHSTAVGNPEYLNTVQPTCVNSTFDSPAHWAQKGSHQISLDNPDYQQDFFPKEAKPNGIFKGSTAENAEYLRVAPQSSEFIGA
Sequence of Fibroblast growth factor 10 (Homo sapiens) (O15520 whole entry, looked up): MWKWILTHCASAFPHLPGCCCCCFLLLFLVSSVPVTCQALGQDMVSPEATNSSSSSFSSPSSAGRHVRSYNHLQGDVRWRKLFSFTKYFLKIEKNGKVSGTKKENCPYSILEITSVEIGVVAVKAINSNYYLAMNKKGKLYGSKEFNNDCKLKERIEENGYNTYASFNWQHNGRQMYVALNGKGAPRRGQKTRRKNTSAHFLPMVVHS

SMILES | composite z-score [1] | composite z-score [2] | composite z-score [3] | z-score [4] | composite z-score [5] | composite z-score [6] | composite z-score [7] | composite z-score [8] | composite z-score [9] | composite z-score [10] | composite z-score [11] | z-score [12] | composite z-score [13] | composite z-score [14] | composite z-score [15] | composite z-score [16] | composite z-score [17] | composite z-score [18] | composite z-score [19] | composite z-score [20]
CCN(CC)c1ccc(N2CC=CC34O[C@@H]5/C=C\CCC(C)OC(=O)C5[C@H]3C(=O)N(CCCCCO)[C@@H]4C2=O)cc1 (stereo not given in full) | -1.01 | -0.0549 | 0.288 | 0.292 (inactive) | -0.976 | -1.02 | -0.518 | -0.669 | -0.555 | 0.306 | -2.06 | 0.008 | -1.5 | -0.407 | 0.381 | -0.0346 | -0.253 | -0.234 | -1.59 | -0.324
COC(=O)c1c(CC[C@@H](CO)NC(=O)NCCc2c[nH]c3ccccc23)oc(C(=O)Cc2ccccc2)c1C(=O)OC | 0.176 | -0.281 | -0.805 | -0.251 (inactive) | 0.48 | 0.429 | 0.398 | 0.321 | 0.263 | 0.553 | 0.465 | -1.16 | 0.353 | -0.103 | -0.46 | 0.0657 | -0.0011 | -0.33 | 0.385 | -0.172
CC(c1ccccc1)C(O)C1C=CC2C(=O)N(c3ccccc3)C(=O)C2N1Nc1ccccc1 (stereo not given) | 1.18 | 0.807 | 0.818 | -0.716 (inactive) | 1.4 | 0.297 | 0.177 | 1.46 | -0.0656 | 0.215 | 1.5 | -2.44 | -0.0093 | 1.5 | 0.993 | -0.0758 | -0.0702 | 1.44 | 1.11 | 1.98
COC(=O)C(CC#Cc1ccc2c(c1)[C@]1(C(=O)N2)[C@H](c2ccc(O)cc2)N2[C@H](c3ccccc3)[C@H](c3ccccc3)OC(=O)[C@H]2[C@@H]1C(=O)N1CCN(c2ncccn2)CC1)C(=O)OC | 1.69 | 0.534 | 0.508 | -0.84 (inactive) | 0.621 | 1.03 | 0.116 | 0.655 | 0.0879 | 0.126 | 0.584 | -0.305 | -0.0195 | 1.1 | -0.0671 | -0.0748 | -0.0143 | 0.36 | 0.683 | 2.4
[N-]=[N+]=NCc1ccccc1[C@@H]1OC(c2ccc(OCCCO)cc2)=N[C@]1(CCS(=O)(=O)c1ccccc1)C(=O)N1CCCCC1 | 1.65 | 0.0798 | 0.904 | -0.162 (inactive) | 0.828 | 1.29 | 0.453 | 1.19 | -0.154 | 1.08 | 1.48 | -1.87 | 0.334 | 1.79 | 0.415 | 0.0873 | 0.333 | -0.316 | 1.04 | 1.34
Cc1ccc(S(=O)(=O)N2C[C@@H](C(=O)O)[C@H](Sc3ccccc3)C[C@H]2c2ccccc2)cc1 | 1.47 | 0.707 | 0.999 | 1.64 (inactive) | 1.15 | 0.586 | 0.14 | 1.29 | -0.503 | 0.49 | 1.14 | -0.697 | 0.0026 | 1.61 | -0.127 | 0.0775 | 0.0684 | 1.45 | 1.97 | 0.729
